# Screening results from PubChem BioAssay.
# The full list was thinned out, with hits kept by preference.
# Sa growth inh: inhibitors of Staphylococcus aureus growth at 42 °C | AID 720641 | relative growth, % (test concentration not listed) | S. aureus RN4220 growth, OD600, 20 h; hits give low values | 170,000 compounds, 0.53% hits;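 active means relative growth at most 50% at the other temperature and 20+ points below 30 °C, or under 10% at both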
# Sa helicase inh: blocks Staphylococcus aureus DNA helicase. purified S. aureus helicase, fluorescence unwinding assay. inhibition, % (no concentration beside the values). 120,000 compounds, 0.05% hits; in the data active means inhibition above about 25%, passing the limit was not always enough
# Hits are given with their value; n = inactive; x = no result given.
SMILES,Sa growth inh,Sa helicase inh
CC(NC(=O)c1cc(=O)c2ccccc2o1)C(c1ccccc1)N1CCOCC1 (configuration not stated),n,35
COc1ccc(NC(=O)c2nc(S(C)(=O)=O)ncc2Cl)cc1Cl,n,n
Cc1ccc(Nc2nc(CN(C)CCCc3[nH]nc(N)c3C#N)cs2)cc1,-1.1,n
Cc1csc(CC(N)=O)n1,n,n
CC1=NN(c2cccc(C(F)(F)F)c2)C(=O)C1,0.4,n
Cc1cc(C)cc(NC(=O)c2ccc(COc3ccccc3Br)o2)c1,n,n
Cc1[nH]nc(-c2ccc(O)c(C)c2O)c1Oc1ccccc1,n,n
O=C(CSc1ccc(Cl)cc1)c1ccc[nH]1,n,n
CN(C)Cc1ccc2ccc3cccc4ccc1c2c34,n,50.0
Cc1ccc(C(=O)O)cc1-n1c(C)ccc1C,n,n
Nc1nc2ccccc2n1Cc1ccccc1F,n,n
Cc1c(C)c(C)c(C#CCO)c(C)c1C,3.2,n
CCn1c(CSc2nc(C)c(C)n2C2CCCC2)nc2cc(S(=O)(=O)N(C)C)ccc21,n,n
O=C(O)c1ccccc1NS(=O)(=O)c1ccccc1,n,n
CCn1cc(C(=O)O)c(=O)c2cc(F)c(N3CCN(C(=S)NC)CC3)cc21,n,n
O=C(NCC1CCCO1)c1cccc(-c2ccc(O)cc2)c1 (configuration not stated),n,n
CCN(Cc1ccncc1)C(=O)c1csc2ccccc12,n,n
O=C1CSC(=S)N1c1cccc(C(F)(F)F)c1,x,n
CCN1CCN(Cc2ccc(NC3=NS(=O)(=O)C(c4ccc(C)c(C)c4)=C3C)cc2)CC1,n,n
CO[C@H]1C=CO[C@@]2(C)Oc3c(C)c(O)c4c(O)c(c5c(c4c3C2=O)NC2(CCN(CC(C)C)CC2)N=5)=NC(=O)C(C)=CC=C[C@H](C)[C@H](O)[C@@H](C)[C@@H](O)[C@@H](C)[C@H](OC(C)=O)[C@@H]1C,0.6,x
NCCCOCC1CC1,n,n
CCSc1ccc(-c2ccccc2)nn1,n,n
CCn1c(=O)/c(=C\c2ccc(N(C)C)cc2)s/c1=C(/C#N)C(=O)Nc1ccc(C)cc1,n,n
CC(C)(C)NC(=S)Nc1cccc(C(F)(F)F)c1,0.1,n
Cc1nn(-c2ccccc2)c(Oc2ccc(F)cc2)c1/C=N/NC(N)=O,n,n
SMILES,Sa growth inh,Sa helicase inh
CC(C)(C)c1csc(NC(=O)CSC2=NCCS2)n1,n,n
CC(CNC(=S)Nc1cccc(Cl)c1)CSc1ccc(Cl)cc1 (configuration not stated),-0.4,n
COc1cccc2sc(Nc3sc4c(c3C(N)=O)CCCC4)nc12,1.1,n
Cc1ccc(Nc2cc(=O)[nH]c(=O)[nH]2)cc1C,8.5,x
FC(F)(F)c1ccc2nc(SCc3ccc(Br)cc3)[nH]c2c1,6.8,x
COc1ccc(CNC(=O)Cn2cnc3ccccc32)cc1OC,n,41.0
CCN(CC)Cc1ccc(NC(=O)c2cccc(C)c2)cc1,n,n
O=C1c2ccccc2C(=O)c2c1oc1c3c(ccc21)OCN(C1CCCC1)C3,n,n
CN1CCC(NC(=O)c2cccs2)CC1,n,n
CCOc1ccccc1C1SCC(=O)N1CCN1C(=O)S/C(=C\c2ccc(F)cc2)C1=O (configuration not stated),n,n
O=C(NCCSc1nnnn1-c1ccccc1)C(c1ccccc1)c1ccccc1,n,n
N#CC(C#N)=NNc1ccccc1C(N)=O,-0.5,n
CN(Cc1ccccc1)Cc1c(O)ccc2c(=O)c(-c3ccccc3)coc12,n,n
Cn1nnnc1SCCC(=O)Nc1ccccc1,n,n
CC(C)c1ccc(NC(=S)Nc2cccc(C(F)(F)F)c2)cc1,-2.1,x
Oc1c(C(c2cccs2)N2CCCCC2)ccc2cccnc12 (configuration not stated),8.1,n
Cc1occc1C(=O)N=Nc1cc(C(C)(C)C)c(O)c(C(C)(C)C)c1,1.4,n
Cc1c2oc3c(C)ccc(C(=O)N[C@@H]4C(=O)N[C@H](C(C)C)C(=O)N5CCC[C@H]5C(=O)N(C)CC(=O)N(C)[C@@H](C(C)C)C(=O)O[C@@H]4C)c3nc-2c(C(=O)N[C@@H]2C(=O)N[C@H](C(C)C)C(=O)N3CCC[C@H]3C(=O)N(C)CC(=O)N(C)[C@@H](C(C)C)C(=O)O[C@@H]2C)c(N)c1=O,-0.6,x
CO[C@H]1C=CO[C@@]2(C)Oc3c(C)c(O)c4c(O)c(c5c(nc6cc(C)ccn65)c4c3C2=O)NC(=O)C(C)=CC=C[C@H](C)[C@H](O)[C@@H](C)[C@@H](O)[C@@H](C)[C@H](OC(C)=O)[C@@H]1C,n,x
Cc1cc(OC(=O)c2cc(-c3ccc4c(c3)OCCO4)on2)ccc1Cl,n,x
NC(=O)N/N=C/c1cn(-c2ccccc2)nc1-c1ccccc1,n,n
CC(=O)Nc1ccc(-c2csc(Nc3ccccc3C)n2)cc1,n,n
C=CC[n+]1ccc(/C=C/c2ccccc2O)c2ccccc21,n,42.0
Cc1noc2ncc(C(=O)c3ccccc3O)cc12,n,n
N#Cc1ccc(CSc2nc3ccc(Cl)cc3[nH]2)cc1,n,n
SMILES,Sa growth inh,Sa helicase inh
Cc1oc2c(c1C(=O)NCCCn1ccnc1)C(=O)c1ccccc1C2=O,-0.8,n
O=C1NC(=O)/C(=C\C=C\c2ccccc2)S1,x,n
Nc1nc(-c2ccc3c(c2)CCCC3)cs1,n,n
CCOC(=O)CCC(=O)O[C@H]1[C@H](O[C@@H]2[C@@H](C)[C@H](O[C@H]3C[C@@](C)(OC)[C@@H](O)[C@H](C)O3)[C@@H](C)C(=O)O[C@H](CC)[C@@](C)(O)[C@H](O)[C@@H](C)C(=O)[C@H](C)C[C@@]2(C)O)O[C@H](C)C[C@@H]1N(C)C,-0.8,x
Nc1ccccc1NCCO,n,n
CC(NC(=O)CSc1ccccn1)c1ccc2c(c1)OCO2 (configuration not stated),n,n
CCn1c(=O)c(=O)[nH]c2cc(C(=O)NCCSCc3ccco3)ccc21,n,n
